From PubChem BioAssay (EPA / NIEHS)
Calls of active or inactive are those of the source. The calls were made as follows: active = hit-call score of the fitted dose curve at least 0.9, where 1 is the maximum; inactive = score below 0.9.

Experiments:
[1] = ATG_GRE_CIS: Attagene CIS-FACTORIAL HepG2 Assay for human Glucocorticoid Response Elements (GRE) (AID 2282947); details: HepG2 GRE cis-reporter, Attagene multiplex mRNA; actives raise or lower the signal
Procedure, shortened: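 HepG2, transient cis-reporter transfection, 24 h. Reporter mRNA: RT-PCR then CE, fluorescence. Fit both directions vs DMSO.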

[2] = ATG_ISRE_CIS: Attagene CIS-FACTORIAL HepG2 Assay for human Interferon Regulatory Factor 1 (IRF1) binding to an Interferon-Stimulated Response Element (ISRE) (AID 2282948); details: HepG2 ISRE cis-reporter (Attagene), mRNA transcription readout; actives raise or lower the signal
Procedure, shortened: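 Read-out: fluorescent RT-PCR products resolved by capillary electrophoresis, reporting endogenous transcription factor activity via ISRE-driven reporter mRNA in transfected HepG2 cells dosed for 24 h; gain or loss fitted relative to DMSO.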

[3] = ATG_M_32_CIS: Attagene CIS-FACTORIAL HepG2 Assay for M32 Transcription Factor (Internal Marker) (AID 2282949); details: HepG2 Attagene cis-factorial M32 reporter, mRNA; actives raise or lower the signal;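 also: background control marker of the multiplexed CIS panel rather than a real target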
Procedure, shortened: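 Using DMSO as baseline, bidirectional curve fits were applied to reporter mRNA signals. These came from transiently transfected HepG2 cells exposed for 24 h, with RNA analysed by RT-PCR, FAM primer extension, HpaI digestion and CE.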

[4] = ATG_M_06_CIS: Attagene CIS-FACTORIAL HepG2 Assay for M06 Transcription Factor (Internal Marker) (AID 2282950); details: HepG2 Attagene CIS-FACTORIAL M06 internal marker reporter; actives raise or lower the signal
Procedure, shortened: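 Serves as a background control readout. Transfected HepG2 exposed to compounds for 24 h, then reporter transcripts quantified by fluorescent RT-PCR and capillary electrophoresis. Both directions fitted against DMSO baseline.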

[5] = target: Hypoxia-inducible factor 1-alpha (Homo sapiens) (UniProt Q16665); assay: ATG_HIF1a_CIS: Attagene CIS-FACTORIAL HepG2 Assay for human Hypoxia Inducible Factor 1 (HIF1A) (AID 2282951); details: HepG2 Attagene cis-factorial HIF1a reporter transcription; actives raise or lower the signal
Procedure, shortened: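 Cis-element reporter constructs were transiently transfected into HepG2 cells, which were treated for 24 h; reporter RNA was reverse-transcribed, amplified, labelled and resolved by capillary electrophoresis.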

[6] = target: Hepatocyte nuclear factor 6 (Homo sapiens) (UniProt Q9UBC0); assay: ATG_HNF6_CIS: Attagene CIS-FACTORIAL HepG2 Assay for human Hepatocyte Nuclear Factor 6 (HNF6) (AID 2282952); details: HepG2 Attagene cis-factorial HNF6 reporter transcription; actives raise or lower the signal
Procedure, shortened: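 Using cis-element reporters in HepG2 liver cells, the assay tracks endogenous factor-driven transcription 24 h post-dosing. Signal comes from 6-FAM-labelled, HpaI-digested RT-PCR fragments, with gain or loss scored against DMSO.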

[7] = ATG_MRE_CIS: Attagene CIS-FACTORIAL HepG2 Assay for human Metal Responsive Element (MRE) (AID 2282954); details: HepG2 MRE cis-reporter transcription, Attagene multiplex; actives raise or lower the signal
Procedure, shortened: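 Readout: capillary electrophoresis of 6-FAM-labelled, HpaI-digested RT-PCR reporter products. System: HepG2 cells carrying transient multiplexed cis reporters, dosed 24 h. Analysis: bidirectional fit, DMSO baseline.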

[8] = ATG_PBREM_CIS: Attagene CIS-FACTORIAL HepG2 Assay for human Phenobarbital-responsive Enhancer Module (PBREM) (AID 2282955); details: HepG2 PBREM cis-reporter, Attagene multiplexed transcription; actives raise or lower the signal
Procedure, shortened: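 Multiplexed cis-reporter readout in human hepatoma HepG2 cells; PBREM-regulated transcript quantified after 24 h exposure by fluorescent RT-PCR fragment analysis. Signal changes up or down fitted relative to DMSO.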

[9] = target: Paired box protein Pax-6 (Homo sapiens) (UniProt P26367); assay: ATG_Pax6_CIS: Attagene CIS-FACTORIAL HepG2 Assay for human Paired Box 6 (PAX6) (AID 2282956); details: HepG2 CIS-FACTORIAL PAX6 reporter transcription, RNA readout; actives raise or lower the signal
Procedure, shortened: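 Readout: reporter transcript fluorescence after RT-PCR and capillary electrophoresis. Cells: HepG2, transiently transfected with cis-regulated MRTUs. Exposure 24 h. Gain or loss of signal fitted bidirectionally relative to DMSO.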

[10] = ATG_PXRE_CIS: Attagene CIS-FACTORIAL HepG2 Assay for human Pregnane X Receptor Element (PXRE) (AID 2282957); details: HepG2 Attagene CIS-FACTORIAL PXRE reporter, mRNA; actives raise or lower the signal
Procedure, shortened: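 Using HepG2 transfected with multiple reporter transcription units, endogenous factor-driven transcription was scored as reporter mRNA after 24 h exposure.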

[11] = ATG_PPRE_CIS: Attagene CIS-FACTORIAL HepG2 Assay for human Peroxisome Proliferator-activated Response Element (PPRE) (AID 2282958); details: HepG2 PPRE cis-element reporter, Attagene transcription factor profiling; actives raise or lower the signal
Procedure, shortened: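 DMSO served as negative control and baseline for bidirectional curve fitting. Signal came from PPRE-regulated reporter mRNA in HepG2 cells, measured 24 h post-dosing by RT-PCR, 6-FAM primer extension and capillary electrophoresis.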

[12] = ATG_Sox_CIS: Attagene CIS-FACTORIAL HepG2 Assay for human SRY-box transcription factor (SOX) (AID 2282960); details: HepG2 Attagene cis-factorial SOX reporter, mRNA; actives raise or lower the signal
Procedure, shortened: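 Fluorescence-labelled cDNA fragments from reporter transcripts, sized by CE, give the signal. Cells: HepG2, transiently transfected with cis-regulated reporter units. Exposure 24 h; DMSO negative control; bidirectional curve fitting.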

[13] = target: Transcription factor Sp1 (Homo sapiens) (UniProt P08047); assay: ATG_Sp1_CIS: Attagene CIS-FACTORIAL HepG2 Assay for human Specificity Protein 1 (Sp1) (AID 2282961); details: HepG2 Sp1 cis-reporter transcription, actives raise or lower the signal
Procedure, shortened: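 Chemicals are dosed onto HepG2 cells transfected with multiple cis-promoter reporter constructs, and after 24 h reporter RNA is reverse-transcribed, PCR-amplified and resolved by capillary electrophoresis for fluorescence quantitation; activity is scored up or down against DMSO.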

[14] = ATG_SREBP_CIS: Attagene CIS-FACTORIAL HepG2 Assay for human Sterol Regulatory Element Binding (SREBP) (AID 2282962); details: HepG2 Attagene cis-factorial SREBP reporter, mRNA; actives raise or lower the signal
Procedure, shortened: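 Readout: fluorescent reporter-transcript peaks resolved by capillary electrophoresis after RT-PCR. Cells were human HepG2 carrying transfected cis-promoter reporter constructs, dosed for 24 h. Gain or loss of signal was fitted against DMSO controls.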

[15] = target: Signal transducer and activator of transcription 3 (Homo sapiens) (UniProt P40763); assay: ATG_STAT3_CIS: Attagene CIS-FACTORIAL HepG2 Assay for human Signal Transducer and Activator of Transcription 3 (STAT3) (AID 2282963); details: HepG2, Attagene cis-factorial STAT3 reporter transcription; actives raise or lower the signal
Procedure, shortened: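 Uses human liver HepG2 transiently carrying cis-regulated reporter transcription units. Following 24 h dosing, reporter mRNA induction was detected by RT-PCR and capillary electrophoresis, analysed bidirectionally versus DMSO.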

[16] = ATG_TA_CIS: Attagene CIS-FACTORIAL HepG2 Assay for human TA Basal Promoter (AID 2282964); details: HepG2 Attagene CIS-factorial TA basal promoter reporter; actives raise or lower the signal
Procedure, shortened: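 Background-control readout: TA basal promoter reporter mRNA, fitted in both directions relative to DMSO. Measured by RT-PCR and capillary electrophoresis 24 hours after treating HepG2 human liver cells transiently carrying multiplexed cis-regulated reporter constructs.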

[17] = ATG_TCF_b_cat_CIS: Attagene CIS-FACTORIAL HepG2 Assay for human T-Cell-Factor with beta-catenin (TCF/b-cat) (AID 2282965); details: HepG2 TCF/beta-catenin cis-reporter transcription, actives raise or lower the signal
Procedure, shortened: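 In this cis-format system, transfected HepG2 cells report endogenous transcription factor activity. Readout after 24 h exposure is reporter transcript abundance from RT-PCR and capillary electrophoresis, analysed for gain or loss of signal versus DMSO.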

[18] = target: Heat shock factor protein 1 (Homo sapiens) (UniProt Q00613); assay: ATG_HSE_CIS: Attagene CIS-FACTORIAL HepG2 Assay for human Heat Shock Transcription Factor 1 (HSE) (AID 2282953); details: HepG2 HSE cis-reporter, Attagene RNA transcription; actives raise or lower the signal
Procedure, shortened: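 Endogenous transcription factor activity in transiently transfected HepG2, read as reporter mRNA by RT-PCR with fluorescent capillary electrophoresis after 24 h. Gain or loss of signal fitted versus DMSO baseline.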

[19] = ATG_RORE_CIS: Attagene CIS-FACTORIAL HepG2 Assay for human RAR-related Orphan Receptor Element (RORE) (AID 2282959); details: HepG2 Attagene cis-factorial RORE reporter, mRNA; actives raise or lower the signal
Procedure, shortened: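 Transfect HepG2 with MRTUs; treat 24 h; extract RNA; RT with oligo(dT); PCR with reporter-specific primers; 6-FAM primer extension; HpaI digest 2 h at 37 C; capillary electrophoresis. Fit vs DMSO, bidirectional.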

Measured: AC50

Signal transducer and activator of transcription 3 (Homo sapiens), sequence (P40763 whole entry, looked up): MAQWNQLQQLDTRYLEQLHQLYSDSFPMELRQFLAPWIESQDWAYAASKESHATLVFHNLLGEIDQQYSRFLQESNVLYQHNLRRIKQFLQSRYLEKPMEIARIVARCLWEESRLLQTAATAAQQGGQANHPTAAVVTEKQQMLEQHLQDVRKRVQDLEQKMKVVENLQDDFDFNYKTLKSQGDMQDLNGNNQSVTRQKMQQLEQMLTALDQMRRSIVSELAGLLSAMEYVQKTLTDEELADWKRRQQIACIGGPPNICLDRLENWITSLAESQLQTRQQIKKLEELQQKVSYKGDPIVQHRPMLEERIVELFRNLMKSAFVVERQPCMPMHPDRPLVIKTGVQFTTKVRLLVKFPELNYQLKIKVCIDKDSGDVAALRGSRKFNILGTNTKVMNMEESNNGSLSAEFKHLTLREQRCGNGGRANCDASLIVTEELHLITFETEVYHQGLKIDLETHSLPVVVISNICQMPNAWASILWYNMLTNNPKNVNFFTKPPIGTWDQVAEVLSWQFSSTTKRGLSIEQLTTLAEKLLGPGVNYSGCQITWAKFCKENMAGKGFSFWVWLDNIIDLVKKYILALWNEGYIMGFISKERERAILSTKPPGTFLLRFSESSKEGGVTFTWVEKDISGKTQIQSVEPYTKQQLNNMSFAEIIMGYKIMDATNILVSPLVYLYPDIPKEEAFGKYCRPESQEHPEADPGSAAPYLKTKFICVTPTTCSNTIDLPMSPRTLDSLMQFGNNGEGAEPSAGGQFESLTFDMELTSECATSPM
Hypoxia-inducible factor 1-alpha (Homo sapiens), sequence (Q16665 whole entry, looked up): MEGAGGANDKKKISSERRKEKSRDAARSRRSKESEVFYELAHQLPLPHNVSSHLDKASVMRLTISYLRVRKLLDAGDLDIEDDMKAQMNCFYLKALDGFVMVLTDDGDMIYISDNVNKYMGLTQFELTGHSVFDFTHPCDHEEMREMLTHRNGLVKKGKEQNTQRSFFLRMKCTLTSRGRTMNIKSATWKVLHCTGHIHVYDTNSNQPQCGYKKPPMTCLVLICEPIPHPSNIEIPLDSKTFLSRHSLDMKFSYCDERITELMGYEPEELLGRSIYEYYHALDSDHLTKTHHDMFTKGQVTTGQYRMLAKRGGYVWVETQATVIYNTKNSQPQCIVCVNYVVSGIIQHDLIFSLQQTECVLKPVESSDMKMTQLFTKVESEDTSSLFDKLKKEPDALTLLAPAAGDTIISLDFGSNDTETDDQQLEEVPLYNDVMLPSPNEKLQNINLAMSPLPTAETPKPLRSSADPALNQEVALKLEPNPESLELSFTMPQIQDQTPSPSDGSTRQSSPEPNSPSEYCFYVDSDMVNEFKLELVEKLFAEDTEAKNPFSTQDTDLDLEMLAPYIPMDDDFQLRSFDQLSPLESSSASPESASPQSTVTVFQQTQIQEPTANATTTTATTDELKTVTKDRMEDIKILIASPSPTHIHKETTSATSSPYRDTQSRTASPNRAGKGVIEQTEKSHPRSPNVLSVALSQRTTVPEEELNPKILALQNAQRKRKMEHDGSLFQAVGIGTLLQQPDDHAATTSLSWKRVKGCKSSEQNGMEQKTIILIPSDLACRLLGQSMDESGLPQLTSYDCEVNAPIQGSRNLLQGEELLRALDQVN
Hepatocyte nuclear factor 6 (Homo sapiens), sequence (Q9UBC0 whole entry, looked up, the tested form may be a part): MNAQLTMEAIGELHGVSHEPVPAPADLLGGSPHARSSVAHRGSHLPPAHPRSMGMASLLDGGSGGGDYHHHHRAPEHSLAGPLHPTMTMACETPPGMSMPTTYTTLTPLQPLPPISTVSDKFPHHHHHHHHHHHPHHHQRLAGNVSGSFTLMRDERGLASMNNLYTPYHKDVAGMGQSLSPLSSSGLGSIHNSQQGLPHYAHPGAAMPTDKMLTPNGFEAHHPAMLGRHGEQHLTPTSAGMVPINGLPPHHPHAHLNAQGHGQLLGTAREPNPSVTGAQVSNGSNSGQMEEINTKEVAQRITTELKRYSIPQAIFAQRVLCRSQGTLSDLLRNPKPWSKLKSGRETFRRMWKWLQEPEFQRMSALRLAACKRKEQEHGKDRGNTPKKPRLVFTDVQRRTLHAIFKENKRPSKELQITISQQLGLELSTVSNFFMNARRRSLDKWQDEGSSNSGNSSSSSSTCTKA
Paired box protein Pax-6 (Homo sapiens), sequence (P26367 whole entry, looked up): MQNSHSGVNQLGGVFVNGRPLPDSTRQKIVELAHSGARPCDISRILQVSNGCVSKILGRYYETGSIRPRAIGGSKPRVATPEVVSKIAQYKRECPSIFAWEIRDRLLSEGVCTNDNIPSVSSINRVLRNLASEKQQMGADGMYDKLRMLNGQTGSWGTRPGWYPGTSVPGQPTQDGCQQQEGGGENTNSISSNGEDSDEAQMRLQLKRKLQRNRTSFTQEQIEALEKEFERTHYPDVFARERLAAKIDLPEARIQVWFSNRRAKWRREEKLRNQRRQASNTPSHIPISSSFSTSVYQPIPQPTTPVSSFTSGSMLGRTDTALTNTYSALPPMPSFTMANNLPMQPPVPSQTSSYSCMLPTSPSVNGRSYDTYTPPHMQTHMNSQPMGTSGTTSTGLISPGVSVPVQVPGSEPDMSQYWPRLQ
Transcription factor Sp1 (Homo sapiens), sequence (P08047 whole entry, looked up): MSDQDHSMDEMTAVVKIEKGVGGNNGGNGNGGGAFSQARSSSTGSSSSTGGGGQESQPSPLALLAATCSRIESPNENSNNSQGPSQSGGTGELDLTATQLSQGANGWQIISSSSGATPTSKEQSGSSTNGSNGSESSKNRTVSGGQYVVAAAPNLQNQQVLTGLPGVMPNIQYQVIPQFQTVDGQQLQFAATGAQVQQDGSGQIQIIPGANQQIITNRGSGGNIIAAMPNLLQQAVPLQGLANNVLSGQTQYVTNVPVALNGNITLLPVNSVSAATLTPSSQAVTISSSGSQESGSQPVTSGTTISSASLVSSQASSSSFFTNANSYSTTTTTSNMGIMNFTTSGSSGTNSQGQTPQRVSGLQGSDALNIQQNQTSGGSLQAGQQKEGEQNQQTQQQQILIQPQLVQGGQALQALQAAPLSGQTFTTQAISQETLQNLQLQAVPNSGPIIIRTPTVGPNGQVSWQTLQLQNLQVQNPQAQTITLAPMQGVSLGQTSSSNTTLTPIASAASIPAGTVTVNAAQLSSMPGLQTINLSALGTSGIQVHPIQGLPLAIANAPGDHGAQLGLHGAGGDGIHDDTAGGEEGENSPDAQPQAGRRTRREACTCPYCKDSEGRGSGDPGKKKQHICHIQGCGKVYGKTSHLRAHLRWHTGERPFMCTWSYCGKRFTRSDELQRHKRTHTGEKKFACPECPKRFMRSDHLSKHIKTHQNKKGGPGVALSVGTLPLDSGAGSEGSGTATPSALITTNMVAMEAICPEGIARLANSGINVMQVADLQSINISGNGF
Heat shock factor protein 1 (Homo sapiens), sequence (Q00613 whole entry, looked up): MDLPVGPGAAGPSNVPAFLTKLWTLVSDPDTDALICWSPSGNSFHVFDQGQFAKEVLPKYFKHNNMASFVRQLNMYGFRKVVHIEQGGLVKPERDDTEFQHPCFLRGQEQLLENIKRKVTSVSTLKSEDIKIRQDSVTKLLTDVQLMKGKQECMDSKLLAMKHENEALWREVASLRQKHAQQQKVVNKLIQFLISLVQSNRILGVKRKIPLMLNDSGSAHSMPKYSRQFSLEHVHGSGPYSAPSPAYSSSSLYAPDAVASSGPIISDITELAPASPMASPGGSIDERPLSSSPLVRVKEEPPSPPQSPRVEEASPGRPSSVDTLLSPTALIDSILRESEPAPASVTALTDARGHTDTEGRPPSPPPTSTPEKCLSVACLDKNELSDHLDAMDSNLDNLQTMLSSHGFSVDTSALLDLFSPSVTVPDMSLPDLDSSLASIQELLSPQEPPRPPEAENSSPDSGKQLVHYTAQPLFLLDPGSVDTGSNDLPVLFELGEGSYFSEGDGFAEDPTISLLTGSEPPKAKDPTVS

CC(C)Oc1ccccc1O
active: [10] 39.4 µM
not listed: [18] | [19]
inactive: all other assays above

OCCOCCOCCOCCO
active: [18] 57.2 µM | [10] 29.4 µM
not listed: [6] | [8] | [11] | [19]
inactive: all other assays above

O=C1CCCCCCCCCCOCCCCO1
active: [5] 179 µM | [7] 180 µM
not listed: [10] | [15] | [18]
inactive: all other assays above

CC(C)(C)c1n[nH]c(=S)n(N)c1=O
active: [10] 44.2 µM
not listed: [8] | [11] | [19]
inactive: all other assays above

CC(C)c1cccc(O)c1
active: [10] 28.4 µM
not listed: [6]
inactive: all other assays above

CCCCCCCCCCCCN
active: [14] 18.1 µM
not listed: [12] | [15] | [18] | [19]
inactive: all other assays above

CCCCCCCCC
not listed: [6] | [18]
inactive: all other assays above

CC(C)=CCC[C@](C)(O)[C@@H]1CC=C(C)CC1
active: [10] 11.1 µM
not listed: [18]
inactive: all other assays above
